Bioassay records from PubChem.
In the library only some 3.9% were active in any assay of this set; here they are far more common.
HIF-2a inh: blocks HIF-2a reporter activity. actives 0.72% (n = 360,000). inhibition, % at 18.8 µM. 786-0 RCC cells HIF-2a reporter, luciferase luminescence, overnight;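 active means inhibition of the luminescence signal of 40% or more relative to plate controls, in a single-dose primary screen at 18.75 µM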
TROY NFkB inh: blocks TROY-dependent signaling in reporter cells; Q293 LMP1-TROYcd NF-kB luciferase reporter, 4 h; inhibition, % at 10 µM; actives 0.98% (n = 360,000);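 active means compounds whose plate-normalised and pattern-corrected inhibition of the luciferase reporter signal at the single screening dose is 50% or more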
aSyn UTR inh: MLPCN primary screen, SNCA 5' untranslated region. alpha-synuclein 5'UTR reporter, inhibitor activity. inhibition, % (tested at 7.5 µM). actives 0.82% (n = 300,000); in the data active means inhibition above about 60%;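 further: H4 neuroglioblastoma cells stably carrying SNCA 5'UTR luciferase fusion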
TRAIL sens C8: caspase-8 TRAIL sensitization; NB7+C8 cells + TRAIL, ATPlite viability luminescence; inhibition (viability loss, TRAIL sensitization), % at 10 µM; actives 1% (n = 360,000);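 active means compounds causing at least 50% loss of cell viability in the single-dose screen, relative to plate controls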
HSP90 inh: inhibitors of HSP90 luciferase refolding in rabbit reticulocyte lysate; luciferase refolding luminescence, 3 h; inhibition, % at 5.6 µM; actives 0.91% (n = 290,000); AID 1789;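 active means inhibition above the screen-wide mean plus 3 SD, computed separately per campaign, cut at about 16% in these data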;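 further: inhibitors lower the luminescence because luciferase stays unfolded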
TWEAK Fn14 block: TWEAK-Fn14 signaling inhibition | TWEAK-stimulated Fn14 reporter cells, luciferase luminescence, 8 h | inhibition, % at 10 µM | actives 2% (n = 360,000) | AID 1159606; in the data active means inhibition above about 50%
Of the large screens only hits and unclear results are named; the others gave an inactive call.

COc1ccc2[nH]c(C(=O)Nc3ccc(C)c(F)c3)cc2c1	none
O=C(NCc1ccc2c(c1)OCO2)c1nc(S(=O)(=O)Cc2ccccc2)ncc1Cl	TROY NFkB inh 60, TWEAK Fn14 block 73
Cc1cccn2c(=O)c3cc(C(=O)N4c5ccccc5CC4C)n(C)c3nc12 (configuration not stated)	none
CCc1nc2c(OCC(N)=O)cccn2c1N(C)C(=O)c1cccs1	none (no result: aSyn UTR inh, HSP90 inh)
c1ccc(N2CC3CCc4ccccc4C3=N2)cc1 (configuration not stated)	none
CC(=O)c1c(O)cc(O)c(C(C)=O)c1O	TROY NFkB inh 59.0 (no result: HSP90 inh)
CCCOc1cccc(-c2cc(C(=O)N/N=C/c3cccnc3)c3ccccc3n2)c1	none (no result: aSyn UTR inh)
CC(C)CN1CCN(Cc2ccc(Oc3ncccn3)cc2)CC1CCO (configuration not stated)	HSP90 inh 16
Cc1ccccc1NC(=S)NC(NC(=O)COc1ccccc1)C(Cl)(Cl)Cl (configuration not stated)	none
Cc1ccc(CNC(=S)NC2CCC(C(C)(C)C)CC2)cc1 (configuration not stated)	TROY NFkB inh 51
Cc1cc(C)c(C#N)c(SCC(=O)Nc2ccccc2C(N)=O)n1	TROY NFkB inh 60
O=C(Nc1ccc(C(=O)O)cc1)/C(=C\c1ccc2c(c1)OCO2)NC(=O)c1ccccc1Cl	none (no result: aSyn UTR inh, HSP90 inh)
CSc1ccccc1-c1nnc(-c2ccc(Cl)cc2Cl)o1	none
COc1ccc(Cc2c(-c3cccc(Br)c3)nc3c(C)cc(Br)cn23)c(C)c1	none (no result: aSyn UTR inh, HSP90 inh)
O=C(O)c1ccc(N=NNc2cccc([N+](=O)[O-])c2)cc1	none
Cc1ccc(NC(=O)CSc2ccccc2NC(=O)c2ccccc2Cl)cc1Cl	TWEAK Fn14 block 72.9
O=c1[nH]c2ccc(Cl)cc2c(-c2ccccc2)c1SC(=S)N1CCCCC1	TWEAK Fn14 block 77
COc1ccc(-c2nn3c(-c4ccccc4)nnc3s2)cc1	none
O=[N+]([O-])c1nccn1CCCCCCCCCCCN1CCOCC1	none (no result: aSyn UTR inh, HSP90 inh)
Cc1ccc(C(=O)n2nc(-c3cccnc3)nc2N)cc1	TROY NFkB inh 64
CC(=O)Nc1ccc(NC(=O)c2cc([N+](=O)[O-])cc([N+](=O)[O-])c2)cc1	none
CC(C)(C)OC(=O)NCCCCCNC(=O)c1[nH]cnc1C(=O)NC1CCN(C(=O)OC(C)(C)C)CC1	none (no result: aSyn UTR inh, HSP90 inh)
CCOC(=O)C(Cc1ccc(O)c([N+](=O)[O-])c1)N1C(=O)c2ccccc2C1=O (configuration not stated)	none (no result: aSyn UTR inh, HSP90 inh)
CCOc1cccc2cc(-c3cn4cc(C)ccc4n3)c(=O)oc12	TRAIL sens C8 66
CC(C)CN(C(=O)COc1ccc2ccc(=O)oc2c1)C1CCS(=O)(=O)C1 (configuration not stated)	TWEAK Fn14 block 61
CCOC(=O)[C@]12CCCC=C1N(Cc1cccc3ccccc13)C(=O)[C@H](CC(=O)NCCCN1CCCC1=O)C2	none (no result: aSyn UTR inh, HSP90 inh)
O=C(NCC(F)(F)F)C1C(=O)Nc2ccccc2C(=O)N1Cc1ccccc1 (configuration not stated)	none (no result: TROY NFkB inh, aSyn UTR inh, HSP90 inh, TWEAK Fn14 block)
O=C(c1cccc(N2CCCC2=O)c1)N1CCN(c2ccccc2)CC1	TROY NFkB inh 76
CC(=O)Nc1cccc(-c2ccnc3c2CC(C)(C(=O)Nc2ccc(C(C)C)cc2)O3)c1 (configuration not stated)	none (no result: aSyn UTR inh, HSP90 inh)
CCc1nc2c(OCc3ccc(C#N)cc3)cccn2c1N(C)C(=O)c1ccc(C)cc1	none (no result: aSyn UTR inh, HSP90 inh)
Cc1cc(C(=O)N/N=C/c2ccc(Cl)c([N+](=O)[O-])c2)c(C)n1-c1ccc(F)cc1	HIF-2a inh 61, TWEAK Fn14 block 63
COc1ccc(/C=C/C(=O)c2ccc([N+](=O)[O-])o2)cc1	TRAIL sens C8 51, TWEAK Fn14 block 54 (no result: HSP90 inh)
CCOC(=O)C1=C(C)N=C2c3ccccc3C(=O)C2C1c1ccc(Cl)cc1 (configuration not stated)	none
CCOC(=O)C1(Cc2cccc(OC)c2)CCCN(C(=O)c2cc(CC(C)C)[nH]n2)C1 (configuration not stated)	none
O=C(N/N=C/c1ccccn1)c1cc(-c2ccc(Br)cc2)nc2ccccc12	TWEAK Fn14 block 100
CN1CCN(C2=C(NS(=O)(=O)c3ccccc3)C(=O)c3ccccc3C2=O)CC1	TRAIL sens C8 51
COC(=O)C[C@H]1c2ccccc2S(=O)(=O)N1c1cccc(OC)c1	none (no result: HSP90 inh)
